The results in this text go back to PubChem BioAssay.

Where “and” joins values, the source holds several entries; their conditions need not be identical. Equal values may be shown once. Calls of active or inactive are those of the source.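 The calls were made as follows, unless noted: active = thallium flux through the channel raised or lowered by more than 3 SD from vehicle-only wells, actives on both sides; inactive = the rest.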

A short description of experiment [1]: Wnt pathway potentiators raising nuclear beta-catenin – imaging, WNT3A-conditioned medium, mouse C2C12, NPC library, primary screen (AID 1117326; in the data active = nuclear beta-catenin stimulation mostly above about 4.2%, no sharp cut-off; inactive = mostly below about 10%). The note with it: stronger effect = higher value.
A short description of experiment [2]: stimulators of insulin release from INS-1E, primary screen, cell-based, 5 mM glucose, NPC library (AID 1117329;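 active = compound raises insulin release from rat beta cells at 5 mM glucose, no numeric limit stated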). The following applies: rat INS-1E insulin secretion, at 10 µM, stronger effect = higher value.
Experiment [3] in a line: growth inhibition of GSK3B-pretreated HCT116 cells – cell-based, CellTiter-Glo, 0.2 to 20 µM (AID 1117336;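 active = compounds lowering colon cancer cell viability after pretreatment blocking the GSK3B kinase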). The note with it: HCT116 viability after GSK3B inhibitor, at 20 µM, stronger effect = higher value. (Cellular ATP, detected with luciferase, serves as a proxy for viable cell number.)
Experiment [4] is described as follows: inhibition of endothelial tube formation, primary screen, imaging, VEGF stimulated, CD31 staining, tube area, NPC library (AID 1117340;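 active = compound that reduces growth-factor-driven endothelial tube area in a mixed cell culture, no cutoff stated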). The note with it: VEGF-stimulated ADSC/ECFC co-culture, at 10 µM, stronger effect = higher value.
Experiment [5] is described as follows: GLP1 release stimulators, primary, NCI-H716, NPC library (AID 1117341;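 active = compound raises GLP1 secretion from the human gut endocrine cells, with no numeric limit stated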). The following applies: NCI-H716 cells, at 10 µM, stronger effect = higher value.
Experiment [6] in a line: HCT116 colon cancer cell growth inhibition, primary screen, CellTiter-Glo luminescence, NPC library (AID 1117342;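 active = compounds that lower survival of HCT116 colon cancer cells in the luminescence readout, no numeric limit stated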). The note with it: at 20 µM (top of the series).
Experiment [7] is described as follows: reduced SW480 viability measured with CellTiter-Glo, NPC library, primary (AID 1117343;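 active = compounds that lower viability of the colon cancer cells in the luminescence readout, with no numeric limit stated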). The note with it: CellTiter-Glo luminescence; at 20 µM (top of the series).
The nature of experiment [8]: NPC library primary testing for decreased DLD-1 cell viability via CellTiter-Glo (AID 1117346;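 active = compounds that lower survival of DLD-1 colon cancer cells in the luminescence readout, no cutoff given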). The following applies: DLD-1 viability, CellTiter-Glo luminescence; at 20 µM (top of the series).
Experiment [9] concerns the target 6-phosphogluconate dehydrogenase, decarboxylating (Homo sapiens) (UniProt P52209). Put plainly: inhibition of human phosphogluconate dehydrogenase – biochemical, recombinant enzyme, NADPH absorbance, primary screen (AID 1159550;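 active = at least 20% inhibition of 6-phosphogluconate dehydrogenase activity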). The note with it: recombinant 6PGD, NADPH absorbance 341 nm; at 10 µM; stronger effect = higher value.
The nature of experiment [10]: modulation of C. elegans fzo-1 (AID 1259413; call rule not given here;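 also: fzo-1 mutant C. elegans worms in liquid wells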). The note with it: C. elegans fzo-1 modulator screen, mean read-out; stronger effect = higher value.
Experiment [11] is described as follows: EMT-state selective cytotoxicity in co-culture – imaging, PC-3E GFP, TEM4-18 mCherry, primary screen (AID 1345086;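 active = compounds killing one labelled cell type while sparing the other, by normalised counts and ratio limits, not self-fluorescent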;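 as to all read-outs here: cells exposed to compound for 72 h before imaging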;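 as to red/green cell ratio (normalised): normalised mesenchymal count divided by normalised epithelial count so high means epithelial killing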). The note with it: PC-3E GFP / TEM4-18 mCherry co-culture, imaging cell counts, at 1 µM; for red/green cell ratio (normalised): actives lie on both sides, counts scaled to control wells, 1 = unselective.
Experiment [12] is described as follows: MELAS cybrid and Rieske KO viability enhancers – cell-based, MELAS cybrids, Rieske KO mouse fibroblasts, CellTiter-Glo, primary screen (AID 1508586;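 active = mean z-score across replicates of 1.96 or higher in either the MELAS or the Rieske mutant cell line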;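 also: z relative to plate mean and SD of compound and empty wells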). The note with it: low glucose.
In experiment [13] the target is NAD(+) hydrolase SARM1 (Homo sapiens) (UniProt Q6SZW1). Put plainly: blocking NAD cleavage by SARM1 SAM-TIR – cell lysate, NAD-Glo luminescence (AID 1508614;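 active = compound whose remaining NAD level is above about 45 nM, limit read from the data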;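 also: higher remaining NAD means stronger inhibition of SARM1 NADase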). The following applies: SAM-TIR HEK293T lysate NADase, at 1 µM, stronger effect = higher value.
For experiment [14], the target named is Mitogen-activated protein kinase 7 (Homo sapiens) (UniProt Q13164). In words: Gal4-ERK5 driven luciferase induction – cell-based, HTS, primary screen (AID 1508626;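 active = luciferase signal above three times the same-plate solvent-only control wells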;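 also: luciferase driven by Gal4-ERK5 fusion binding five Gal4 sites before minimal TATA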). The note with it: HeLa Gal4-ERK5 transactivation, 18 h, at 5 µM, stronger effect = higher value.
In the next experiment the test system is F380Y. Put plainly: BK channel mutant inhibitors and activators – cell-based, U2OS BacMam, thallium flux, beta subunits, selectivity assay, profiling panel (AID 1259406).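 Also: initial slope of Thallos dye fluorescence rise after thallium is added; log ratio against the mean of 0.3% DMSO vehicle wells on the same plate.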 The note with it: U2OS BacMam BK variants, at 30 µM.
In another experiment the test system is F380Y/beta1. The experiment is described as above. The note with it: U2OS BacMam BK variants, at 30 µM.
Another experiment concerns F380Y/beta2Delta. Described as above. The note with it: U2OS BacMam BK variants, at 30 µM.
Another experiment relates to F380Y/beta4. Described as above. The following applies: U2OS BacMam BK variants, at 30 µM.
Experiment [15] has as its target Calcium-activated potassium channel subunit alpha-1 (Homo sapiens) + Leucine-rich repeat-containing protein 26 (Homo sapiens) (UniProt Q12791+Q2I0M4). Described as above. The following applies: U2OS BacMam BK variants, F380Y/Slo1WT/gamma1, at 30 µM.
[16] abbreviates: measured here: epithelial PC-3E GFP cell survival.
The mark [17] stands for this setting: measured here: mesenchymal TEM4-18 mCherry cell survival.
Setting [18] is: MELAS cybrid survival, CellTiter-Glo 48 h, stronger effect = higher value.
Where [19] appears, read: Rieske KO mouse fibroblast survival, CellTiter-Glo 72 h.

Chain of Mitogen-activated protein kinase 7 (Homo sapiens) (Q13164 whole entry, looked up, the tested form may be a part): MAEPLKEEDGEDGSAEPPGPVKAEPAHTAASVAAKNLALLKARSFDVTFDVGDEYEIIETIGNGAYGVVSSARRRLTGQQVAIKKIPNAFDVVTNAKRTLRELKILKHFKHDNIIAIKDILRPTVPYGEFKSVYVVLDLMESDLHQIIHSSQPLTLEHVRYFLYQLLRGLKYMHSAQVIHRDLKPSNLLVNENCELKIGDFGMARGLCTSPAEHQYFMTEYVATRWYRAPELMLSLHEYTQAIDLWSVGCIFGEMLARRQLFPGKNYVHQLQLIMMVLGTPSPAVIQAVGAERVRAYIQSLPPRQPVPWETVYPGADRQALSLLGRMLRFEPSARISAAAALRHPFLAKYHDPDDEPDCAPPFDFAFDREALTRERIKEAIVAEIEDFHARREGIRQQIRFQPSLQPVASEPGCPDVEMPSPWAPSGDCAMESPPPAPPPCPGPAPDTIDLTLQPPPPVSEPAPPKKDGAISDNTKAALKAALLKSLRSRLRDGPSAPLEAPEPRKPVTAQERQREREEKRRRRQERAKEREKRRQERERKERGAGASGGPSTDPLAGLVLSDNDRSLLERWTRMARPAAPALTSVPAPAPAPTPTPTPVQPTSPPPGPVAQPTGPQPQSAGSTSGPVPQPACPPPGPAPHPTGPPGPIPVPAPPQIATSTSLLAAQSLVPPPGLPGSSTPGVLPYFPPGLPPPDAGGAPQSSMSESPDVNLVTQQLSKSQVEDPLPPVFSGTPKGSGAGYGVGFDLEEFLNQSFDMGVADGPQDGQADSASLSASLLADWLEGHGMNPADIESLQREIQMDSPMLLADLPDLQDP
Chain of NAD(+) hydrolase SARM1 (Homo sapiens) (Q6SZW1 whole entry, looked up, the tested form may be a part): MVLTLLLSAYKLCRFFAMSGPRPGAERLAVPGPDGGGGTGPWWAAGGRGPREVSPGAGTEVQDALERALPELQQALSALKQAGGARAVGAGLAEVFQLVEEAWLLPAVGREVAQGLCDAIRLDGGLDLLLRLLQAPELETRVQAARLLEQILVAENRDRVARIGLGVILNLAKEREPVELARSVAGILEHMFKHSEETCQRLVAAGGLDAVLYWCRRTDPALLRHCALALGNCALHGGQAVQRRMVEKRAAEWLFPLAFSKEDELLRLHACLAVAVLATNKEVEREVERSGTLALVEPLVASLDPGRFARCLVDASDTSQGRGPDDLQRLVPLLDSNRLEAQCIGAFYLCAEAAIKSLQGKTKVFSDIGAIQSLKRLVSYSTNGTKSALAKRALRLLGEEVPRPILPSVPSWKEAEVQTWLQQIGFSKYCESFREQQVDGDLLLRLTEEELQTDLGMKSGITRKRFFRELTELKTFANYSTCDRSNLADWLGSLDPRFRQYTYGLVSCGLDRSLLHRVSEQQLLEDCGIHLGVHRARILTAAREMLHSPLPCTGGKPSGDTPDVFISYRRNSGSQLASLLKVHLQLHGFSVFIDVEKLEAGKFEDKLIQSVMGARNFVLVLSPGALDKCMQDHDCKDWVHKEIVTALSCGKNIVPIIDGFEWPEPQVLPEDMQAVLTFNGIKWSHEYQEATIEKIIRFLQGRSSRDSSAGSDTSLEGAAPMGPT
Chain of 6-phosphogluconate dehydrogenase, decarboxylating (Homo sapiens) (P52209 whole entry, looked up): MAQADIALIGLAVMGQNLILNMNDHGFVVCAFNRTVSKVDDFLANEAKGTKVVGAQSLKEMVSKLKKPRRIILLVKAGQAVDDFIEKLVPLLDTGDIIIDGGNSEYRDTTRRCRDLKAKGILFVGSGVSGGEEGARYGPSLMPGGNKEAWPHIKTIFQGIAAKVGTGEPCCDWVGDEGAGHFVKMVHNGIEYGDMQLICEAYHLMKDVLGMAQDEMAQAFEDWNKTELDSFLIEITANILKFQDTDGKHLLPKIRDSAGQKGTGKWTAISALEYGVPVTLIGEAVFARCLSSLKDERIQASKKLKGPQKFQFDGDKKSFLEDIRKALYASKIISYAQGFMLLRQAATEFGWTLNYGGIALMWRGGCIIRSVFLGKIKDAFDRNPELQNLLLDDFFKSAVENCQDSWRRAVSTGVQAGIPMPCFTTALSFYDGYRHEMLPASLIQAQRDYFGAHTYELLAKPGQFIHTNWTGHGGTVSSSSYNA
Chain of Calcium-activated potassium channel subunit alpha-1 (Homo sapiens) + Leucine-rich repeat-containing protein 26 (Homo sapiens) (Q2I0M4 whole entry, looked up, one chain of several): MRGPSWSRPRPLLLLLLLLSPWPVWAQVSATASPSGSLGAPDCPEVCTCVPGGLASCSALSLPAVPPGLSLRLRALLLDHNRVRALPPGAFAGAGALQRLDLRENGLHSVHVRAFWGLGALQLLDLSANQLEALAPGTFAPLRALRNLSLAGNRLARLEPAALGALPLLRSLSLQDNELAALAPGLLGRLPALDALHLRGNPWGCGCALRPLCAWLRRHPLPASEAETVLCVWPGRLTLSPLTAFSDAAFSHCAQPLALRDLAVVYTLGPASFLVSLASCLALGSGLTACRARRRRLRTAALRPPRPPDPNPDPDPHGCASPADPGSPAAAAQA

With `CC(C[N+](C)(C)C)OC(N)=O` (centres undefined), the nuclear beta-catenin stimulation in experiment [1] (at 10 µM) was -0.5% (inactive); in experiment [1] (stimulation, at 2 µM) it was -1.3%. Also, in [2], the insulin secretion stimulation is 0.3% (inactive). In addition, the viability decrease in experiment [3] was -5.9% (inactive). Also, in [4], the tube area decrease was -10% (inactive). Besides, in experiment [5], the GLP1 secretion stimulation is 0.5% (inactive). The inhibition of viability in [6] was -0.4% (inactive). Moreover, the viability decrease (inhibition) was -11.8% (inactive) in experiment [7] and -7.3% (inactive) in experiment [8]. Besides, in experiment [9], the inhibition – broadly, the drop in the measured response relative to a control, in per cent – was -9.2% (inactive). The mean signal in experiment [10] is 276 (inactive). For the same molecule, the red/green cell ratio (normalised) in experiment [11] was 0.97 (inactive). Further, the normalised cell number in experiment [11] (setting [16]) came to 1.15; in experiment [11] (setting [17]), 1.11. Moreover, the z-score is -0.399 (inactive) and 0.646 (inactive) and 0.598 (inactive) in experiment [12] (setting [18]); 0.843 and -0.822 and 0.416 in experiment [12] (setting [19]). Moreover, the remaining NAD in experiment [13] is 10 nM (inactive). Moreover, the luciferase signal in experiment [14] was 56 AU (inactive). Moreover, the log fold change Tl+ flux in the experiment with F380Y is 0.0115 (inactive); in the experiment on F380Y/beta1, 0.0306 (inactive); with F380Y/beta2Delta, -0.0155 (inactive); in the experiment with F380Y/beta4 it was 0.00469 (inactive); in experiment [15], 0.00848 (inactive).

For the molecule `CC(COc1ccccc1)N(CCCl)Cc1ccccc1` (centres undefined), the nuclear beta-catenin stimulation was 1.1% (inactive) in experiment [1] (at 10 µM) and -0.3% in experiment [1] (stimulation, at 2 µM). Also, the insulin secretion stimulation in experiment [2] was 2.8% (inactive). Moreover, the viability decrease in experiment [3] is -32.1% (inactive). Also, the tube area decrease in experiment [4] is 7% (inactive). The GLP1 secretion stimulation in experiment [5] was 3.8% (inactive). Further, the inhibition of viability in experiment [6] is -3.6% (inactive). The figures for the viability decrease (inhibition) in experiment [7] and in experiment [8] were 13% (inactive) and -2.9% (inactive), respectively. Moreover, the inhibition in [9] was 0.0837% (inactive). Moreover, the mean signal in experiment [10] is 239 (inactive). For the same molecule, the red/green cell ratio (normalised) in experiment [11] is 1.22 (inactive). Moreover, the normalised cell number in [11] (setting [16]) was found to be 1.17; in [11] (setting [17]), 1.43. Moreover, the z-score is -0.333 (inactive) and -0.71 (inactive) and -0.596 (inactive) in experiment [12] (setting [18]); 0.469 and 0.0989 and -0.341 in [12] (setting [19]). The remaining NAD in [13] is 10 nM (inactive). In [14], the luciferase signal is 68 AU (inactive). For the same molecule, the log fold change Tl+ flux with F380Y was -0.0529 (inactive); in the experiment on F380Y/beta1, -0.00151 (inactive); in the experiment on F380Y/beta2Delta, -0.054 (inactive); in the experiment with F380Y/beta4, -0.0516 (inactive); in experiment [15], -0.0217 (inactive).

As to `CCCCNc1cc(C(=O)O)cc(S(N)(=O)=O)c1Oc1ccccc1`, the nuclear beta-catenin stimulation in [1] (at 10 µM) was 0.1% (inactive); in experiment [1] (stimulation, at 2 µM), -0.1%. Moreover, in experiment [2], the insulin secretion stimulation was -0.7% (inactive). The viability decrease in experiment [3] is -57% (inactive). Besides, in [4], the tube area decrease was 3.7% (inactive). Further, the GLP1 secretion stimulation in experiment [5] was -2.2% (inactive). Moreover, in experiment [6], the inhibition of viability is 2.63% (inactive). Further, the viability decrease (inhibition) in experiment [7] is 2.4% (inactive); in [8], -4.2% (inactive). The inhibition in experiment [9] was 0% (inactive). Also, the mean signal in [10] was 228 (inactive). Besides, the red/green cell ratio (normalised) in experiment [11] is 0.96 (inactive). Further, the normalised cell number is 1.1 in experiment [11] (setting [16]) and 1.05 in experiment [11] (setting [17]). Besides, the z-score in experiment [12] (setting [18]) is -0.34 (inactive) and 0.797 (inactive) and -0.227 (inactive); in [12] (setting [19]) it was -0.392 and -0.0528 and -1.25. For the same molecule, in experiment [13], the remaining NAD was 10 nM (inactive). Further, in experiment [14], the luciferase signal was 32 AU (inactive). The log fold change Tl+ flux with F380Y was 0.0239 (inactive); in the experiment on F380Y/beta1, -0.0436 (inactive); in the experiment with F380Y/beta2Delta, -0.0452 (inactive); with F380Y/beta4 it was -0.00421 (inactive); in [15] it was -0.0253 (inactive).
